Hits are enriched below; roughly 3.4% of the tested compounds scored in any of these assays.
HSF1 inh = HSF1 inhibitors in luciferase reporter cells, primary screen, cell-based, NIH3T3, luminescence. NIH3T3-HGL HSE-luciferase, MG132-induced, luminescence 8 h; active compounds read low. activity change, negative = inhibition, % at 7.5 µM (by protocol). 300,000 compounds, 0.77% hits. AID 2098, 2009;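 active = more than half of replicate wells show activity change below -50%, luminescence cut by over half; inconclusive = some wells, but at most half, below -50%; inactive = no replicate well below -50%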;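 note: luciferase reports HSF-1 transcriptional activity via heat shock element; 0% = median of DMSO wells and -100% = zero luminescence signal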
esBAF inh = Bmi1 luciferase reporter increase in mESCs, primary screen, esBAF inhibitor project, mouse ES cells, Bmi1 luciferase knock-in, single point; AID 602393, 2012; 24 h; 100% = twice the neutral-well signal; 350,000 compounds, 2% hits; reporter increase, % at 12.5 µM; in the data active = activation above about 40%; inconclusive = no clear call, values can overlap the other calls;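 note: 0% = median of the plate's neutral control wells and 100% = double that signal; a rise in the Bmi1 reporter signal indicates esBAF inhibition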
HSF-1 act = HSF-1 activators, primary screen, NIH3T3-HGL cells, MG132 stress, luminescence, single point. NIH3T3-HGL HSF-1 luciferase reporter, 8 h; 100% = twice DMSO control signal. 300,000 compounds, 1.7% hits. activation, % at 9 µM;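 active = mean replicate activation of at least 50% with a set share of replicates each reaching 50%; inconclusive = only one of those two conditions met; inactive = mean below 50% and too few replicates reaching it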;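 note: 0% = median of the neutral control wells and 100% = twice that signal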
Vif inh = HIV Vif self-association inhibitors, primary screen, imaging, HEK293T, single point | HEK293T cells, Vif self-association by quenched fluorescence, 24 h | inhibition, % at 7.49 µM | 340,000 compounds, 0.35% hits; in the data active = inhibition above about 50%, passing the limit was not always enough; inconclusive = no clear call, values can overlap the other calls; inactive = below about 31%
Starred values were filed as active, the others as inactive; ? = inconclusive; . = not tested or not shown.

SMILES	HSF1 inh	esBAF inh	HSF-1 act	Vif inh
Oc1ccc(Nc2nc(-c3cccnc3)cs2)cc1	33.0	38.9	34.9	-4.7
COc1ccc(-c2c(C)c3ccc(OCC(C)=O)cc3oc2=O)cc1	13.6	68.3*	35.0	-5.2
Cc1ccc(C(=O)c2sc3nsc(C)c3c2N)cc1	32.6	.	61.3*	.
O=C(NCC1CC1)c1ccc2c3n(nc2c1)-c1ccccc1CO3	30.3	4.5	57.9*	-3.1
CCCNC(=O)N[C@@H]1CC[C@H](CCn2cc(C3CC3)nn2)O[C@@H]1CO	.	-1.0	.	.
O=C(CCC(=O)c1ccc(Br)cc1)Nc1cccnc1	-85.0*	-0.7	-88.3	-0.8
CN1c2ccc(-c3ccc(C#N)cc3)cc2[C@@H]2[C@@H](CCN2C(=O)CC2CC2)[C@H]1CO	.	-3.3	.	.
O=C1OC(c2ccc(Br)cc2)=N/C1=C\N1CCCCC1	32.4	52.7*	45.3	-5.0
N#Cc1cc2c(nc1SCC(=O)N1CCOCC1)CCCCC2	-67.2*	-22.0	-75.2	1.2
O=C(NCC[C@@H]1CC[C@@H](NC(=O)C2CCC2)[C@@H](CO)O1)c1cnccn1	.	-4.0	.	.
C[C@H](CO)N1C[C@H](C)[C@H](CN(C)C(=O)NC2CCCCC2)Oc2ccc(NC(=O)CCCCCC(=O)Nc3ccccc3N)cc2CC1=O	.	-3.5	.	.
COC(=O)Nc1ccc(S(=O)(=O)N2CCC(C(=O)N3CCCC(C)C3)CC2)cc1 (configuration not stated)	38.7	-5.0	69.3*	-1.2
Cc1noc(C)c1S(=O)(=O)N(C)C[C@H]1OCCCC[C@H](C)Oc2ccc(NC(=O)NC3CCCCC3)cc2C(=O)N([C@@H](C)CO)C[C@@H]1C	.	-6.1	.	.
Cc1ccc2oc(=O)n(CCCOc3ccccc3)c2c1	34.4	37.3	58.8*	-2.2
COc1cc2ccccc2cc1C(=O)Nc1nccs1	-7.5	76.5*	7.1	8.4
Cn1c(-c2ccccc2)cnc1SCc1nc2ccccc2c(=O)[nH]1	67.0	.	104.3*	-10.1
COc1ccc(-c2cnc3c(c2)C(=O)N([C@H](C)CO)C[C@@H](C)[C@@H](CN(C)C(=O)Cc2ccncc2)O3)cc1	.	-3.2	.	.
Cc1cccc(N=Nc2ccc(O)c3ncccc23)c1	230.3	.	240.8*	14.8
COc1cc(C(=O)NCCc2ccc(F)cc2)ccc1OCC(=O)N1CCOCC1	26.0	9.8	54.4*	-12.3
COCCNc1nc2cc(-c3ccc(C)cc3)sc2c(=O)n1C	.	54.8*	.	-5.6
Cc1ccc([N+](=O)[O-])cc1N/C=C/C(=O)c1ccco1	11.0	54.5*	38.3	-9.0
CN1C(=O)c2cc(NS(C)(=O)=O)ccc2OC[C@H]2O[C@H](CC(=O)NCc3ccc(-c4ccccc4)cc3)CC[C@H]21	.	-1.4	.	.
O=C(Nc1ccc2c(c1)[C@@H]1C[C@@H](CC(=O)N3CCCCC3)O[C@H](CO)[C@@H]1O2)C1CCC1	.	-3.7	.	.
C[C@@H]1CN([C@@H](C)CO)S(=O)(=O)c2ccc(C3=CCCCC3)cc2O[C@H]1CN(C)Cc1cccc(C(=O)O)c1	.	4.4	.	.
NC(=O)c1c(NC(=O)c2ccccc2F)sc2c1CCCC2	39.2	64.9*	75.0*	3.4
SMILES	HSF1 inh	esBAF inh	HSF-1 act	Vif inh
FC(F)(F)c1ccc(-c2csc(-c3ccno3)n2)cc1	-1.7	50.1*	24.9	0.4
C[C@@H]1CN([C@@H](C)CO)C(=O)c2cc(NS(=O)(=O)c3cccs3)ccc2O[C@H]1CN(C)CC1CC1	.	-4.5	.	.
CCOc1ccc2nc(NCCNC(=O)Nc3cccc(C)c3)c(C#N)cc2c1	-2.5	6.7	7.8	13.6
COc1ccc(N2CCN(c3cnc4ccccc4n3)CC2)cc1	37.3	52.5*	48.5	0.0
Cc1ccc2c(CN(C)Cc3ccccc3)cc(=O)oc2c1C	40.4	58.7*	73.6*	-8.8
COc1ccc(C2Nc3ccccc3C(=O)N2c2ccc(C)cc2)cc1Cn1nc(C)c([N+](=O)[O-])c1C (configuration not stated)	24.1	86.0*	32.0	14.0
COCC(=O)NC[C@@H]1[C@H](c2ccccc2)[C@@H](CO)N1C(C)=O	.	5.1	.	.
O=C(NCc1ccc(F)cc1)C1CCCN(S(=O)(=O)c2cccc3nsnc23)C1 (configuration not stated)	6.3	6.7	3.2	-1.6
Cc1cc([N+](=O)[O-])ccc1NCc1ccccc1	11.1	6.9	18.6	-9.8
CC(=O)Nc1ccc(NC(=O)c2cc(-c3ccc(C)cc3O)n[nH]2)cc1	-0.7	8.3	5.6	-5.4
Cc1ccsc1/C=N/Nc1nc(Cl)c(Cl)cc1Cl	27.6	?	37.4	.
Cc1ccc(C(=O)Cn2nc(C(=O)O)c3ccccc3c2=O)cc1C	27.6	7.6	64.5*	-2.6
C[C@@H]1CN([C@H](C)CO)C(=O)Cc2cc(NS(=O)(=O)c3ccc(F)cc3)ccc2O[C@H]1CN(C)Cc1ccc2c(c1)OCO2	.	5.6	.	.
Cc1ccc2nc(N3C(=O)C(O)=C(C(=O)c4ccco4)C3c3cccs3)sc2c1 (configuration not stated)	34.9	.	65.8*	6.1
COc1ccc(S(=O)(=O)Nc2cc3c(C(C)=O)c(C)oc3c3ccccc23)cc1	-9.2	-7.9	-16.3	102.0*
CSCC(=O)N1CCc2ccc(NC(=O)c3ccccc3Cl)cc2C1	20.3	66.2*	40.9	1.4
COC(=O)C1=C(C)N(Cc2ccc(C)cc2)C(=O)/C1=C\c1ccc(O)c(OC)c1	21.6	-4.9	23.7	-8.1
Cc1c(C(=O)NCc2cccs2)oc2ccc(Br)cc12	19.0	50.9*	21.2	-18.5
C/C(=N\O)c1ccc(N2C(=O)C3CC=C(Cl)CC3C2=O)cc1 (configuration not stated)	5.1	73.4*	-7.1	13.1
COc1ccc(/C=C/C2=Nc3ccccc3NC(C)(C)C2)cc1OC	-3.7	43.7*	12.0	0.8
Cc1ccc(NC(=O)c2cnn(-c3ccccc3)c2C)c(C)c1	12.3	39.9	22.7	-2.7
Cc1cc(C)c2c(N)c(C(=O)Nc3ccccc3Cl)sc2n1	-0.2	.	32.2	-3.9
CCN1CCN(C(=O)c2cc(COc3ccc4ncccc4c3)on2)CC1	-8.5	-10.0	0.6	-12.1
COc1ccc(C(C#N)=Cc2ccc(NC(C)=O)cc2)cc1	.	20.9	.	10.0
CCCCC(=O)NC(c1ccco1)c1cc(Cl)c2cccnc2c1O (configuration not stated)	-33.7	-9.8	-39.6	8.8
CCOc1ccc(N2CC(C(=O)N3CCCCC3)CC2=O)cc1 (configuration not stated)	4.3	-0.7	7.5	3.6
CCOc1ccc(-n2c(C)c(C(C)=O)c(C(C)=O)c2C)cc1	0.2	-7.6	-9.7	-0.5
CC1(C)CC(=O)C2=C(C1)NC(Nc1nc3ccccc3o1)=NC2c1ccccn1 (configuration not stated)	-4.6	6.3	2.1	9.3
COc1ccc(OC)c(N(CC(=O)Nc2ccccc2)S(C)(=O)=O)c1	-65.2*	-0.3	-71.8	3.4
